These results are taken from PubChem BioAssay (NCI).

Compounds without any hit were thinned out: in the full panel of roughly 83,000, 20% have a hit.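 Interpretation: 100, growth as untreated; towards 0, rising growth inhibition; 0, no net growth; 0 to -100, cell death. Compounds scoring below 10 were considered active.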 Activity calls are given as the source filed them.

The assay has as its system MDA-MB-468 breast. Put plainly: NCI-60 one-dose screen, 48 h (100 = growth as untreated, 0 = no growth, -100 = all killed). Conditions: 10 µM unless noted.
On to `COc1cc(-c2nc(SCCC(C)C)nc(Nc3ccc(F)cc3)c2C#N)cc(OC)c1OC`, for which the growth was 96.8% (inactive).

On to `COc1cc(OC)c(/C=C/S(=O)(=O)Cc2ccc(OC)c(N)n2)c(OC)c1`, for which the growth is 13.5% (inactive).

For the molecule `CC[C@]12CC(C(=O)OC)=C3Nc4ccccc4[C@@]34CCN(C14)[C@@H]1c3cc4c(cc3O[C@@H]1[C@H]2O)NC1=C(C(=O)OC)C[C@@]2(CC)C3N(CC[C@@]143)C[C@H]1O[C@H]12` (stereo not given in full), the growth is -35.7% (active).

With `CN(Cc1ccccc1)c1ccc(SC#N)cc1`, the growth is 84.2% (inactive).

For the molecule `c1ccc(-c2nc(N3CCNCC3)c3oc(-c4ccccc4)nc3n2)cc1`, the growth is -74% (active).

Turning to `CN1CCn2c(c(Sc3ccc(C(=O)NO)cc3)c3ccccc32)C1=O`, the growth is -39.2% (active).

Take `O=C(/C=C1\C(=O)N(Cc2ccc([N+](=O)[O-])cc2)c2ccccc21)c1ccc(OCCN2CCCCC2)cc1`: the growth is -63.1% (active).

As to `COc1ncc(-c2ccc3ncnc(Nc4cccc(Cl)c4)c3c2)cc1NS(=O)(=O)CCN1CCOCC1`, the growth is -52.8% (active).

As for `COc1ccccc1S(=O)(=O)Nc1ccc2c(c1)CN(C)C(=O)N2`, the growth was 21.1% (inactive).

For the molecule `Cc1ccc(S(=O)(=O)Oc2ccc3sc4cccc(NCCN(C)C)c4c(=O)c3c2)cc1`, the growth is -91.7% (active).

Regarding `CN1CCN(c2ccc(OC(F)(F)F)c(Nc3ncc4c(n3)-c3c(c(C(N)=O)nn3CCO)CC4)c2)CC1`, the growth is 9.13% (active).

On to `COC(=O)[C@H]1[C@H](OC)[C@@H](OC(=O)/C=C/c2ccncc2)CC2CN3CCc4c([nH]c5cc(OC)ccc45)[C@@H]3C[C@@H]21` (stereo not given in full), for which the growth was 53.6% (inactive).

For the molecule `O=C1Nc2ccccc2C12Nc1cc(Cl)ccc1S2` (stereo not given), the growth was 105% (inactive).

For the molecule `COc1ccc2c(c1)c(-c1nc(-c3c[nH]c4ncccc34)cs1)cn2CCNC(=O)OC(C)(C)C`, the growth was 20% (inactive).

With `O=c1oc2ccc(Br)cc2c(=O)n1-c1ccc(I)cc1F`, the growth is -0.692% (active).

Turning to `CC1(C)C2CC1C1(/C=N/NC(N)=S)C(C2)C(C#N)(C#N)C1(C#N)C#N` (stereo not given), the growth is 76.6% (inactive).

For `CCCCC1COc2cccc3c(SCC(=O)N(C)c4cccc(Cl)c4)cc[n+]1c23` (stereo not given), the growth was 104% (inactive).

Consider `C=C=COc1cccc(/C(N)=N/C(N)=N/c2nc3ccccc3s2)c1`, for which the growth is 102% (inactive).

On to `COc1ccc(Oc2nc(NC3CCCC3)nc(Sc3ccc(OC)cc3)n2)cc1`, for which the growth was 93% (inactive).

With `C#CCNC(=O)[C@]1(C)CCC[C@@]2(C)[C@H]1CC=C1C=C(C(C)C)CC[C@@H]12`, the growth was 101% (inactive).

`CCNC(=S)NN`: the growth is 34.9% (inactive).

As for `Nc1ccc(N2CCOCC2)cc1`, the growth was 96.9% (inactive).

For the molecule `N#CC1c2ccccc2C=CN1C(=O)N(c1ccccc1)c1ccccc1` (stereo not given), the growth was 5.11% (active).

Take `CCOc1ccc(/C=C/C=N/NC(N)=S)cc1`: the growth was 80.2% (inactive).

As for `N#C/C(=C\c1ccc(-c2ccc(Cl)cc2Cl)o1)c1ccc(F)cc1`, the growth is 96.3% (inactive).
